Results: PubChem BioAssay (NCATS)
Calls of active or inactive are those of the source. The rule behind the calls is not given here.

Columns and labels:
[1] = Immunotoxin (HA22) sensitization/mitigation study. Vehicle arm (PBS) (AID 1159510)
[2] = Immunotoxin (SS1P) sensitization/mitigation study. Vehicle arm (DMEM) (AID 1159513)
Potency is the fitted concentration of half-maximal effect.

Row | Structure (SMILES) | Potency [1] | Potency [2]
1 | Cc1cccc(-c2[nH]c(C(C)(C)C)nc2-c2ccc3nccnc3c2)n1 | inactive | –
2 | COc1cc2nccc(Oc3ccc(NC(=O)C4(C(=O)Nc5ccc(F)cc5)CC4)cc3)c2cc1OC | 20.9 µM (active) | –
3 | O=C(O)c1ccc(-c2c[nH]c3ccc(-c4ccccc4)cc23)cc1C1CCCC1 | inactive | –
4 | CN1CCN(CCOc2cc(OC3CCOCC3)c3c(Nc4c(Cl)ccc5c4OCO5)ncnc3c2)CC1 | 20.9 µM (active) | –
5 | CC1(C)CCC(c2ccc(Cl)cc2)=C(CN2CCN(c3ccc(C(=O)NS(=O)(=O)c4ccc(N[C@H](CCN5CCOCC5)CSc5ccccc5)c(S(=O)(=O)C(F)(F)F)c4)cc3)CC2)C1 | 0.332 µM (active) | –
6 | CC(O)=C(C#N)C(=O)Nc1ccc(C(F)(F)F)cc1 | 16.6 µM (active) | –
7 | O=C(c1cc(Cc2n[nH]c(=O)c3ccccc23)ccc1F)N1CCN(C(=O)C2CC2)CC1 | 14.8 µM (active) | –
8 | O=C(c1ccc(Nc2nccc(-c3cc4ccccc4s3)n2)cc1)N1CCC(N2CCCC2)CC1 | 16.6 µM (active) | –
9 | COc1ccc(CC2SC(=O)NC2=O)cc1C(=O)NCc1ccc(C(F)(F)F)cc1 (stereo not drawn) | inactive | –
10 | COC(=O)Nc1ccc(-c2nc(N3CCOCC3)c3cnn(C4CCN(C(=O)OC)CC4)c3n2)cc1 | 16.6 µM (active) | 0.187 µM (active)
11 | CN1CC[C@@H](c2c(O)cc(O)c3c(=O)cc(-c4ccccc4Cl)oc23)[C@@H](O)C1 | 0.0166 µM (active) | 0.0469 µM (active)
